# Assay results from PubChem BioAssay (EPA / NIEHS).
# Results filed as inconclusive are left out. Calls of active or inactive are those of the source. How the source made its calls: active means hit-call score of the fitted dose curve at least 0.9, where 1 is the maximum; inconclusive means response in the unintended direction; inactive means score below 0.9.
# Experiment: ACEA_ER_AUC_viability: ACEA Biosciences xCELLigence Real-Time Cell Analysis on Estrogen Receptor Agonism for Viability (AID 2283782);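 further: continuous compound exposure with impedance area under curve over 80 h; hit means loss of impedance signal meaning reduced cell growth or viability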
# How it was run: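 T-47D; phenol red-free RPMI1640 + 10% CS-FBS; 8 conc., 1:4 serial, max 100 uM final, ≤0.5% DMSO; n = 2; continuous exposure; impedance monitored to 80 h post-dose; AUC vs DMSO.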
SMILES,outcome,AC50
CN1C(=O)CC[C@H]1c1cccnc1,inactive,–
O=C(O)c1ccccc1C(=O)OCc1ccccc1,inactive,–
CCCCCCCCOC(=O)c1cc(O)c(O)c(O)c1,–,10 µM (active)
COCC(C)OCC(C)OCC(C)O (centres undefined),inactive,–
CCOC(=O)O[C@H](C)OC(=O)c1ccc2c(c1)cc(C(=O)NC1CCN(C(C)C)CC1)n2Cc1cc(-c2ccc(Cl)s2)on1,–,5.33 µM (active)
CCCCCCCCN(C)CCCCCCCC,inactive,–
Clc1cc(Cl)c2c(c1)N=C1CCCCCN1C2,inactive,–
COc1cccc([C@H](O)C2CCN(CCc3ccc(F)cc3)CC2)c1OC,inactive,–
NCc1cccc(C2CCN(C(=O)c3ccc(C#Cc4ccccc4F)o3)CC2)c1,–,7.73 µM (active)
NC(=O)c1nc(-c2cccc(-c3cc(F)ccc3OCC(F)(F)C(F)(F)F)c2)n[nH]1,–,94 µM (active)
CC(=O)N1CCN(c2ccc(OC[C@H]3CO[C@](Cn4ccnc4)(c4ccc(Cl)cc4Cl)O3)cc2)CC1,–,86.7 µM (active)
CCN(Cc1cccnc1)C(=O)c1cccc(Cl)c1[C@]1(C)C(=O)N(Cc2ccc(OC)cc2OC)c2ccc(Cl)cc21,inactive,–
CCCCCCCCCCCC[N+](C)(C)C,–,50 µM (active)
CC(C)(C)c1cc(/C=C2\SC(N)=NC2=O)cc(C(C)(C)C)c1O,–,31.6 µM (active)
CCCCCCCCCC(=O)O,inactive,–
Cc1ccc(C(C)C)cc1,inactive,–
OCCO,inactive,–
Cc1cn([C@H]2C[C@H](N=[N+]=[N-])[C@@H](CO)O2)c(=O)[nH]c1=O,inactive,–
O=C(Nc1ccc(Cl)cc1)Nc1ccc(Cl)c(Cl)c1,–,18.7 µM (active)
COc1ccc2cc(S(=O)(=O)N[C@H](CC(=O)N[C@H](Cc3ccc(CN4[C@H](C)CCC[C@@H]4C)cc3)C(=O)N(C)C(C)C)c3ccc4c(c3)OCO4)ccc2c1,–,10.8 µM (active)
O=C(O)Cn1c(=O)n(Cc2ccc(Br)cc2F)c(=O)c2ccc(Cl)cc21,inactive,–
CN(C)C(=O)C1(N2CCCCC2)CCN(CC[C@@]2(c3ccc(Cl)c(Cl)c3)CN(C(=O)c3ccccc3)CCO2)CC1,–,10.3 µM (active)
CN(C)c1ccc(C(=C2C=CC(=[N+](C)C)C=C2)c2ccc(N(C)C)cc2)cc1,–,5.4 µM (active)
CN(C[C@@H](CC[N+]12CCC(C3CCCCC3)(CC1)CC2)c1ccc(Cl)c(Cl)c1)C(=O)c1cc(C(F)(F)F)cc(C(F)(F)F)c1,–,10.6 µM (active)
